Screening results from PubChem BioAssay.
Pol eta inh-1 – DNA polymerase eta (human) inhibition | Potency, µM (top dose mostly 114 µM), most hits filed as inhibitors | AID 588591 | Q9Y253 | actives 1.2% (n = 390,000) | recombinant Pol eta, fluorescent DNA replication assay
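Pol eta at 10 nM preincubated with compounds 15 min at room temperature; reaction started with fluorescent substrate (50 nM final) and read kinetically at 0 and 10 min.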
Pol kappa inh-1 – blocks human DNA polymerase kappa activity; Q9UBT6; purified Pol kappa, fluorescent DNA synthesis assay, 10 min; Potency, µM (titrated, usually from 107 µM), actives largely listed as inhibitors; actives 0.53% (n = 400,000); AID 588579
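50 nM final substrate added after 15 min RT preincubation of 10 nM Pol kappa with compound; fluorescence read at 0 and 10 min.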
L3MBTL1 inh-1 – blocks human L3MBTL1; actives 0.66% (n = 230,000); Q9Y468; AlphaScreen L3MBTL1–H3K9me1 peptide binding; Potency, µM (series often up to 57.1 µM), most hits filed as inhibitors; also: nearly all actives have a fitted effect of over 60% in size
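AlphaScreen assay: L3MBTL1 (50 nM final) was preincubated 30 min at room temperature with biotinylated H3(1-15)K9me1 peptide (75 nM final), then 30 min with library compounds; streptavidin donor and nickel chelate acceptor beads (10 ug/mL final) added, 30 min dark.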
POLI inh – DNA polymerase iota (human) inhibition. actives 1% (n = 390,000). Pol iota fluorescent replication assay, 10 min. Potency, µM (titrated, usually from 115 µM), actives largely listed as inhibitors
Target sequence (Q9UNA4 whole entry, looked up): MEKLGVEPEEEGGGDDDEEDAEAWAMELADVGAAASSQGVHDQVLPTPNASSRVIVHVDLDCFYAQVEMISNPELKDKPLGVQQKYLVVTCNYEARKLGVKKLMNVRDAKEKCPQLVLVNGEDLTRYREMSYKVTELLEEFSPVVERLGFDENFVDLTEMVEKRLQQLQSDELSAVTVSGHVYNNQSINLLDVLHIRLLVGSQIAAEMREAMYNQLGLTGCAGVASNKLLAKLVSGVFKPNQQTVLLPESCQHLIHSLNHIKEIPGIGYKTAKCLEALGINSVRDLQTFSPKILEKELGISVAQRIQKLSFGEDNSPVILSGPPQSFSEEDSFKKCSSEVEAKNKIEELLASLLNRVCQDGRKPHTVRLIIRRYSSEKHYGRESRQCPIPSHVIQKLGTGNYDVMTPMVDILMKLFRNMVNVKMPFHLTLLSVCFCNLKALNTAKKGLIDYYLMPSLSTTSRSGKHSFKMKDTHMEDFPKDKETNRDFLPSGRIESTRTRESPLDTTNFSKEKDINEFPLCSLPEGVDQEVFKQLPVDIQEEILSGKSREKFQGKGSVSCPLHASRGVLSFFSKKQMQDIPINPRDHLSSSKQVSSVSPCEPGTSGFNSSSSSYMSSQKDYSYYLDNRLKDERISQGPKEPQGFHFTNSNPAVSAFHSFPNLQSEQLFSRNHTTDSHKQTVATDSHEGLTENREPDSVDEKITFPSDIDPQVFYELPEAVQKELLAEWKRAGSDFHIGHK
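Fluorescent replication assay read twice, at 0 min and 10 min after adding 50 nM (final) substrate. Enzyme (10 nM) and compounds were first incubated 15 min at room temperature; enzyme-free buffer wells were negative controls.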
POLB inh – blocks human DNA polymerase beta activity. Potency, µM (top dose mostly 114 µM), hits mostly inhibitors. actives 1.3% (n = 340,000). Pol beta primer extension/strand displacement, fluorescence kinetic. AID 485314
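Reaction started by 50 nM substrate onto compound-treated Pol beta (10 nM, 15 min preincubation, room temperature); plates read at 0 min and 10 min. Normalized concentration-effect data fitted by four-parameter Hill equation.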
L3MBTL1 inh-2 – validation of human L3MBTL1 methyl-lysine binding inhibitors. shares compounds with L3MBTL1 inh-1. L3MBTL1 methyl-lysine binding inhibition, biochemical qHTS. Potency, µM, actives largely listed as inhibitors. actives 91% (n = 500). AID 540279; also: nearly all actives have a fitted effect of over 70% in size
L3MBTL1 ctr – counter-screen for L3MBTL1 inhibitors: AlphaScreen signal interference | Potency, µM (highest dose often 57.1 µM), actives largely listed as inhibitors | shares compounds with L3MBTL1 inh-1 | 500 tested, under 10 active | AlphaScreen counterscreen, signal inhibition | AID 602224
Pol iota confirm – Inhibitors of human DNA polymerase iota, confirmation; actives 77% (n = 1,500); shares compounds with Pol kappa inh-1; Potency, µM, usual class: inhibitors; Pol iota primer extension, TAMRA/BHQ fluorescence; AID 720496
Pol kappa inh-2 – Pol kappa (human) inhibition, cherry-pick confirmation | purified Pol-kappa, fluorescent strand-displacement substrate | shares compounds with Pol eta inh-1 | actives 76% (n = 920) | Potency, µM, most hits filed as inhibitors
Pol eta inh-2 – Pol eta (human) inhibition, cherry-pick confirmation | shares compounds with Pol eta inh-1 | Pol eta primer extension, TAMRA/BHQ fluorescence, 10 min | Potency, µM, usual class: inhibitors | actives 64% (n = 2,600) | AID 720502
Hits are given with their value; n = inactive; u = inconclusive; x = not tested or not shown. Shown are actives, neighbours in structure and some others; about 2.4% of the full set was active somewhere. Calls follow the shape of the dose curve; as a rule, active = well fitted curve in the direction sought with a large enough effect; inconclusive = small, poorly fitted or top-dose-only effect, or another doubt; inactive = no such curve, though single readings can be large; an effect the other way counts as inactive or inconclusive.

SMILES	Pol eta inh-1	Pol kappa inh-1	L3MBTL1 inh-1	POLI inh	POLB inh	L3MBTL1 inh-2	L3MBTL1 ctr	Pol iota confirm	Pol eta inh-2	others
COc1cccc(N2CCN(S(=O)(=O)c3ccc(-c4cc(C(F)(F)F)on4)s3)CC2)c1	n	n	x	n	n	x	x	x	x
Cc1ccc(N2NC(=O)/C(=C/c3ccc(-c4ccc(Cl)c(C(=O)O)c4)o3)C2=O)cc1	22.4µM	u	28.2µM	u	31.6µM	10.6	n	x	60.1
CCN(CC)CCCNc1ncnc2ccccc12	n	n	n	n	n	x	x	x	x
CC(=O)Oc1cc(C(=O)OCC(=O)N2CCc3ccccc3C2)cc(OC(C)=O)c1OC(C)=O	7.08µM	39.8µM	8.91µM	u	x	2.99	n	x	u	Pol kappa inh-2=16.8
O=C(COC(=O)COc1ccc(Br)cc1)NC1CCCC1	n	n	n	n	x	x	x	x	x
CCCCCCNC(=O)c1cc(-c2ccco2)nc2ccccc12	12.6µM	50.1µM	14.1µM	u	7.94µM	7.52	n	26.7	30.1
Cn1nc2c(c1C(=O)O)CCCC2	8.91µM	u	5.62µM	u	u	15	n	x	26.9
COc1cccc(-c2nc(CS(=O)(=O)CC(=O)Nc3cc(F)ccc3F)c(C)o2)c1	n	n	x	n	n	x	x	x	x
CCC(Cn1nnc2ccccc2c1=O)NC(=O)Nc1ccccc1OC (configuration not stated)	n	n	x	u	n	x	x	x	x
O=C(O)CCCCCn1c(SCC(=O)c2ccc(O)c(O)c2)nc2ccsc2c1=O	2.82µM	u	31.6µM	u	39.8µM	2.99	n	x	16.9	Pol kappa inh-2=7.52
c1ccc(-c2cc(-c3nn4c(-c5ccco5)nnc4s3)c3ccccc3n2)cc1	u	u	n	u	n	x	x	x	x
C=CCn1c(C)cc(C(=O)Cn2ncc(Cl)c(Cl)c2=O)c1C	28.2µM	u	14.1µM	20µM	11.2µM	u	n	u	75.7
O=C(CCS(=O)(=O)c1ccc(Br)cc1)Nc1cc(F)ccc1F	u	u	28.2µM	n	17.8µM	26.7	n	x	x	Pol kappa inh-2=42.3
COc1ccc(/C=N\NC(=O)c2ccccc2F)cc1COc1ccc(F)cc1	n	n	x	n	n	x	x	x	x
O=C(CSCc1ccccc1)N1CCN(S(=O)(=O)c2cccc(F)c2)CC1	n	n	n	n	x	x	x	x	x
C=CCn1c(O)c(N=NC(=O)CNC(=O)/C=C/c2ccc(OC)cc2)c2ccccc21	n	n	n	n	n	x	x	x	x
O=C(/C=C/c1ccco1)N(c1ccccn1)c1ccccn1	8.91µM	31.6µM	3.98µM	u	3.55µM	2.67	n	16.8	23.9
CCOc1cccc2c1Oc1nc(-c3ccccc3)nc(SCC(=O)Nc3ccc(F)cc3)c1C2	n	n	x	n	n	x	x	x	x
Cc1ccc(C)c(NC(=O)CN(C)C(=O)c2cccc(-n3cccc3)c2)c1	5.01µM	39.8µM	8.91µM	8.91µM	x	2.67	u	16.8	26.9
CCOC(=O)c1c(C)[nH]c(C)c1S(=O)(=O)N1CCN(c2ccc(Cl)cc2)CC1	n	n	x	n	n	x	x	x	x
O=C(CSc1ccsc1[N+](=O)[O-])Nc1cccc(F)c1	22.4µM	22.4µM	28.2µM	u	7.08µM	7.52	n	67	47.8
CCc1ccc(S(=O)(=O)/N=C2\C=CC(=O)c3ccccc32)cc1	x	x	x	x	n	x	x	x	x
Cc1ccc(C(=O)OCC(=O)c2ccc(CC(=O)N3CCOCC3)s2)c(C)c1	15.8µM	17.8µM	20µM	12.6µM	x	2.99	n	42.3	u	Pol kappa inh-2=37.7
CSc1ccc(CCNC(=O)c2cc(C)nc3c2c(C)nn3-c2ccccc2)cc1	n	n	x	n	n	x	x	x	x
CN(C)C(CNC(=O)c1cc(-c2ccco2)nc2ccccc12)c1ccccc1 (configuration not stated)	11.2µM	25.1µM	7.94µM	u	x	2.67	n	33.6	75.7
SMILES	Pol eta inh-1	Pol kappa inh-1	L3MBTL1 inh-1	POLI inh	POLB inh	L3MBTL1 inh-2	L3MBTL1 ctr	Pol iota confirm	Pol eta inh-2	others
COc1ccc(Sc2ccc(/C=C3\C(=O)NN(c4ccccc4)C3=O)o2)cc1	25.1µM	u	28.2µM	17.8µM	44.7µM	21.2	u	x	u
COCCOC(=O)c1[nH]c2c(c1C)C(=O)CC(c1ccco1)C2 (configuration not stated)	12.6µM	22.4µM	31.6µM	n	11.2µM	15	n	42.3	37.9
O=C(CSc1nc(-c2ccccc2)nc2c1Cc1ccccc1O2)Nc1ccc(C(=O)O)cc1	7.94µM	10µM	10µM	u	2µM	5.97	u	9.47	u	Pol kappa inh-2=42.3
COc1cccc(-c2nn(-c3ccccc3)cc2C(=O)OCC(=O)Nc2ncc(Cl)cc2Cl)c1	n	n	n	n	n	x	x	x	x
CCc1ccccc1NC(=O)CSc1ccsc1[N+](=O)[O-]	31.6µM	u	28.2µM	17.8µM	25.1µM	23.8	n	u	60.1
Cc1ccc(-n2c(C)nc3oc4ccccc4c(=O)c3c2=O)cc1	79.4µM	u	39.8µM	u	39.8µM	26.7	n	23.8	37.9
Cc1ccc2c(CC(=O)OCC(=O)N(CC(C)C)c3c(N)n(Cc4ccccc4)c(=O)[nH]c3=O)coc2c1	20µM	u	31.6µM	25.1µM	x	21.2	n	x	37.9
CCCN1Cc2cccc(C(=O)Nc3ccc4c(c3)OCO4)c2C1=O	n	n	x	n	n	x	x	x	x
CC1=NN(c2ccccc2)C(=O)/C1=C\c1sccc1C	n	n	n	u	n	x	x	x	x
CN(C)/C=C1/Sc2ccccc2C1=O	n	n	n	n	n	x	x	x	x
O=C(NC1CC1)C1CCN(S(=O)(=O)c2cc([N+](=O)[O-])ccc2Cl)CC1	12.6µM	50.1µM	7.94µM	10µM	x	2.99	n	29.9	u	Pol kappa inh-2=18.9
CCOC(=O)CN1C(=O)S/C(=C\c2ccc(-c3ccc(C(=O)O)c(Cl)c3)o2)C1=O	10µM	39.8µM	28.2µM	20µM	u	13.4	n	u	30.1	Pol kappa inh-2=16.8
CCOC(=O)c1ccc2c(c1)C1C=CCC1C(C(=O)OCC)N2 (configuration not stated)	u	n	u	u	u	x	x	x	x
CCOC(=O)c1[nH]c2c(c1C)C(=O)CC(c1ccco1)C2 (configuration not stated)	20µM	56.2µM	31.6µM	u	28.2µM	21.2	n	67	60.1
O=C(/C=C/c1ccco1)NCC1OCCc2ccccc21 (configuration not stated)	12.6µM	35.5µM	22.4µM	14.1µM	14.1µM	5.97	n	42.3	42.6
